# From PubChem BioAssay
# Results filed as inconclusive are left out. The source made the active and inactive calls.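 How the source made its calls, unless noted: active means percent response above a set limit, the screen-wide mean plus 3 SD (cut at about 130% in these data); inactive means the rest.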
# Legend:
# [1] = yeast TOR pathway RPL19A-GFP modulators, primary screen, cell-based, S. cerevisiae, multiplex flow cytometry (AID 1862; in the data active means percent of DMSO control GFP below about 86%;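 further: lower values mimic rapamycin by blocking the RPL19A rise seen in DMSO cells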); conditions: S. cerevisiae RPL19A-GFP strain, flow cytometry fluorescence, 3 h; at 10 µM; stronger effect = lower value
# [2] = modulators of MEP2-GFP levels in yeast, primary screen, S. cerevisiae, multiplex flow cytometry (AID 1867;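 active means GFP response, as percent of the DMSO control, above the screen-wide mean plus 3 SD, about 139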;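 further: median GFP channel fluorescence of barcode-gated MEP2-GFP cells measured by flow cytometry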); conditions: S. cerevisiae MEP2-GFP strain, 3 h, at 10 µM, stronger effect = higher value, 100% means same as DMSO wells
# [3] = modulators of CIT2-GFP expression in yeast, primary screen, S. cerevisiae, GFP fusion, multiplex flow cytometry (AID 1870); conditions: 3 h, at 10 µM, stronger effect = higher value;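 further: barcoded CIT2-GFP strain pooled with four other GFP strains with rapamycin as positive control; median GFP fluorescence per well over plate mean of DMSO wells so 100% = DMSO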
# [4] = modulators of LAP4-GFP expression in yeast, primary screen, S. cerevisiae, multiplex flow cytometry (AID 1873;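 active means GFP signal, as percent of the solvent control, above the screen mean plus 3 SD, about 149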); conditions: 3 h, at 10 µM, stronger effect = higher value
# [5] = modulators of AGP1-GFP expression in yeast TOR pathway, primary screen, cell-based, multiplex flow cytometry, S. cerevisiae (AID 1887;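 active means GFP signal above the screen-wide mean plus 3 SD, that is over about 124.5% of the solvent control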;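 further: AGP1-GFP fusion strain of S. cerevisiae within a five-strain barcoded multiplex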); conditions: 3 h, at 10 µM, stronger effect = higher value
# [6] = inhibitors of CD8+ T cell-vesicle binding, pilot screen, LFA-1/ICAM-1 modulator project, MLPCN validation set, flow cytometry (AID 2523;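 active means response below a set limit, under 55% cells CD8-positive and vesicle-bound, and CD8 cells' 90th-percentile brightness under 279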;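 on vesicle binding response: mean PE anti-B7-1 fluorescence of CD8+ cells relative to row control; 100% = QL9-loaded vesicles with DMSO vehicle in the same plate row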); conditions: 2C mouse CD8+ T cells, at 7 µM, stronger effect = lower value; double positive events: measured here: CD8+/vesicle+ event percentage
# [7] = molecular target: Integrin beta-1 (Homo sapiens) + Integrin alpha-4 (Homo sapiens) (UniProt P13612+P05556); experiment: inhibition of HUTS-21 binding to VLA-4, pilot screen, VLA-4 allosteric modulator project, U937 cells, HUTS-21 mAb, flow cytometry, validation set (AID 2674;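 active means inhibition above 50%, about 3 SD of the validation set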;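 further: antibody binding induced by the VLA-4 ligand LDV present at three times its Kd; 0% = LDV ligand with antibody and no compound and 100% = antibody without LDV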); conditions: HUTS-21 LIBS mAb binding, at 6.7 µM, stronger effect = higher value, binding induced by LDV ligand
# Sequence of Integrin beta-1 (Homo sapiens) + Integrin alpha-4 (Homo sapiens) (P05556 whole entry, looked up): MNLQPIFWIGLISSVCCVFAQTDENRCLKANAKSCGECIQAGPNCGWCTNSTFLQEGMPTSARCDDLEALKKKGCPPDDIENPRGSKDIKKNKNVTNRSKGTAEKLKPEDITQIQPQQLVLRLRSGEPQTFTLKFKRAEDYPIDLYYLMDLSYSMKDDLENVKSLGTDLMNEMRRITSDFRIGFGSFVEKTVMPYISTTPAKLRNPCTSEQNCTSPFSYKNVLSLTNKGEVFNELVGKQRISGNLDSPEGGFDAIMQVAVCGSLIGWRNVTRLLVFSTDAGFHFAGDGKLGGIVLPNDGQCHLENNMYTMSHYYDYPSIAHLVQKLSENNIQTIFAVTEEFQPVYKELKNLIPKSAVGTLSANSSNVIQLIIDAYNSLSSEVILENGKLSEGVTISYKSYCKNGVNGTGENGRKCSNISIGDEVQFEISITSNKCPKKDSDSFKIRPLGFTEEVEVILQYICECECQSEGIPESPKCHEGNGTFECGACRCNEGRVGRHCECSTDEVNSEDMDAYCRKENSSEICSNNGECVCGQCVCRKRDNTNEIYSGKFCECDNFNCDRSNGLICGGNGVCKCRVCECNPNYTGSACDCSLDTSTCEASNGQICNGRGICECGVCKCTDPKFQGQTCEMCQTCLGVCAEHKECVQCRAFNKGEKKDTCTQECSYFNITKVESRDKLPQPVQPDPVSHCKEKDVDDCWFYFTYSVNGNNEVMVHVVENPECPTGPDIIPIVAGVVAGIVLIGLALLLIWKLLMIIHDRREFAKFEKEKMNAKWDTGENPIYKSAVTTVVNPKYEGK
# Sequence of Integrin beta-1 (Homo sapiens) + Integrin alpha-4 (Homo sapiens) (P13612 whole entry, looked up): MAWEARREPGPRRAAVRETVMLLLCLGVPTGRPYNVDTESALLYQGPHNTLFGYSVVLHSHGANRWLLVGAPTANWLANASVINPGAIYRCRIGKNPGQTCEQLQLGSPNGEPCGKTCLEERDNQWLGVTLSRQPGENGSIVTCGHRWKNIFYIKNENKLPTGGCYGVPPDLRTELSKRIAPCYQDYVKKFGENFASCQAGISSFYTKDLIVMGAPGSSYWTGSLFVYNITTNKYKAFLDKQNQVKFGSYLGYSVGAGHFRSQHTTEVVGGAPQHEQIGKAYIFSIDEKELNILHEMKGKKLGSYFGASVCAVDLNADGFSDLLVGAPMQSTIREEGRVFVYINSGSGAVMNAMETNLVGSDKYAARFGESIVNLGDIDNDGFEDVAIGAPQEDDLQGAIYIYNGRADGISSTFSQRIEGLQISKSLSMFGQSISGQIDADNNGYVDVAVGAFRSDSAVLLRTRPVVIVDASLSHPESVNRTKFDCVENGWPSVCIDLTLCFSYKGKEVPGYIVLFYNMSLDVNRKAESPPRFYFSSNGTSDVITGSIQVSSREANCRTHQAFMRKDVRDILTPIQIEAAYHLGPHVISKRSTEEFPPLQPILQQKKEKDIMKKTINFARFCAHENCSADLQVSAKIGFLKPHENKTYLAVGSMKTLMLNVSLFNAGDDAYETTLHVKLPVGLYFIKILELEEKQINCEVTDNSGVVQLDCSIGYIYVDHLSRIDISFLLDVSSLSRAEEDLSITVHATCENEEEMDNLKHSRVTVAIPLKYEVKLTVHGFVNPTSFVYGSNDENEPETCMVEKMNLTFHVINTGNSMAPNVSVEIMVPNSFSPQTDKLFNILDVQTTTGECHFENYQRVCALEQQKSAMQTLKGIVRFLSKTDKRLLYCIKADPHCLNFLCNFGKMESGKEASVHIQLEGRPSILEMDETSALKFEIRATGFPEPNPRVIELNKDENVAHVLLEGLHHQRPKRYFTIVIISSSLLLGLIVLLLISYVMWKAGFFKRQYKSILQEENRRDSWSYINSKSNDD
# [8] = superoxide lowering in aged yeast cells, pilot screen, validation compound set (AID 2706;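 active means superoxide response below 65% of plate, a cut near 3 SD across the whole screen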;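 further: yeast exposed to compound for one week at 30 degrees C before staining; 100% = mean of all compound wells on the same plate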); conditions: S. cerevisiae aging, superoxide DHE fluorescence; at 10 µM; stronger effect = lower value
# [9] = molecular target: Beta-adrenergic receptor kinase 1 (Homo sapiens) (UniProt P25098); experiment: GRK2 binders displacing RNA aptamer, biochemical, validation, human GRK2, bead flow cytometry (AID 488806;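 active means aptamer binding inhibition above 30%, about 3 SD of noise from non-fluorescent compounds; inactive means inhibition at or below 30%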); conditions: bead-bound GRK2, FAM-aptamer displacement, at 10 µM, stronger effect = higher value
# Sequence of Beta-adrenergic receptor kinase 1 (Homo sapiens) (P25098 whole entry, looked up): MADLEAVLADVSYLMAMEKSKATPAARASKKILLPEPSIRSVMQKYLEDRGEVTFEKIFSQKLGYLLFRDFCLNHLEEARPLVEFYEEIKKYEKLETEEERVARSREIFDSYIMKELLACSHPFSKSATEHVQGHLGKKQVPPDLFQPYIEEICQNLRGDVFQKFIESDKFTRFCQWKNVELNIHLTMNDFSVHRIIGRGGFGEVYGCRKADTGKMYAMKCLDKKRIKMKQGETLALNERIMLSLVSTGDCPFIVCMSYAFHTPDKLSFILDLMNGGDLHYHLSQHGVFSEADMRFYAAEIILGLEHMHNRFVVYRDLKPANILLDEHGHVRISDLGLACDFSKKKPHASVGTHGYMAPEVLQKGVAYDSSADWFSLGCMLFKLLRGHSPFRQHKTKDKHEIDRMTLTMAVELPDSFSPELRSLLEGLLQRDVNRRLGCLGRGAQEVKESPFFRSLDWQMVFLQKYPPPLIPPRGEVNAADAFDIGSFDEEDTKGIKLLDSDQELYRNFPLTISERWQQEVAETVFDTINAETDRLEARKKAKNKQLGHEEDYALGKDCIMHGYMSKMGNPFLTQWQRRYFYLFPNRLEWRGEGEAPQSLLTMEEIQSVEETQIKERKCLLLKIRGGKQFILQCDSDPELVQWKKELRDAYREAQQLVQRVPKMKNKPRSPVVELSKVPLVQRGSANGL
# [10] = molecular target: Beta-2 adrenergic receptor (Homo sapiens) (UniProt P07550); experiment: beta2AR agonists driving receptor internalization, pilot screen, cell-based, FAP fluorogen, flow cytometry, validation set (AID 504459;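 active means percent response above 42, roughly 3 SD of non-fluorescent test compounds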;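 further: agonist-driven loss of surface beta2AR via internalization measured by FAP dye flow cytometry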); conditions: Am2.2-beta2AR cells, FAP surface receptor flow cytometry; at 10 µM; stronger effect = higher value
# Sequence of Beta-2 adrenergic receptor (Homo sapiens) (P07550 whole entry, looked up): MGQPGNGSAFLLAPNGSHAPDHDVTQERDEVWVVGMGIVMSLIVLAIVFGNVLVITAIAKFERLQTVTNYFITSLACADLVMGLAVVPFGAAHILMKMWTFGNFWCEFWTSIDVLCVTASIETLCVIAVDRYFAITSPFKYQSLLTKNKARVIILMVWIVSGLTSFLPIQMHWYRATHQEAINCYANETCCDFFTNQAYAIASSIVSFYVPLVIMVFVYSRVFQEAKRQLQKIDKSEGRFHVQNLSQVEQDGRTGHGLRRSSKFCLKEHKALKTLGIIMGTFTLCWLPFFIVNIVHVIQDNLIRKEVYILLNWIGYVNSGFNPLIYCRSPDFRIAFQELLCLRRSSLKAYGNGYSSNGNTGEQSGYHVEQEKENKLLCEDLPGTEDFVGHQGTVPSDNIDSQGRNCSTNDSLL
# [11] = molecular target: AP-2 complex subunit beta (Homo sapiens) (UniProt P63010); experiment: inhibitors of arrestin peptide binding to AP2, pilot screen, biochemical, validation set, GST-AP2 beads, flow cytometry (AID 504541;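 active means inhibition above 54%, about 3 SD of non-fluorescent compounds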;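 further: AP2 carries R879A mutation and is captured from E. coli lysate; bead-bound FITC arrestin peptide fluorescence measuring arrestin peptide binding to AP2; 0% = DMSO wells and 100% = excess unlabeled arrestin peptide control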); conditions: FITC arrestin peptide, at 10 µM, stronger effect = higher value, AP2 beta2 appendage fragment, R879A mutant
# Sequence of AP-2 complex subunit beta (Homo sapiens) (P63010 whole entry, looked up, the tested form may be a part, one chain of several): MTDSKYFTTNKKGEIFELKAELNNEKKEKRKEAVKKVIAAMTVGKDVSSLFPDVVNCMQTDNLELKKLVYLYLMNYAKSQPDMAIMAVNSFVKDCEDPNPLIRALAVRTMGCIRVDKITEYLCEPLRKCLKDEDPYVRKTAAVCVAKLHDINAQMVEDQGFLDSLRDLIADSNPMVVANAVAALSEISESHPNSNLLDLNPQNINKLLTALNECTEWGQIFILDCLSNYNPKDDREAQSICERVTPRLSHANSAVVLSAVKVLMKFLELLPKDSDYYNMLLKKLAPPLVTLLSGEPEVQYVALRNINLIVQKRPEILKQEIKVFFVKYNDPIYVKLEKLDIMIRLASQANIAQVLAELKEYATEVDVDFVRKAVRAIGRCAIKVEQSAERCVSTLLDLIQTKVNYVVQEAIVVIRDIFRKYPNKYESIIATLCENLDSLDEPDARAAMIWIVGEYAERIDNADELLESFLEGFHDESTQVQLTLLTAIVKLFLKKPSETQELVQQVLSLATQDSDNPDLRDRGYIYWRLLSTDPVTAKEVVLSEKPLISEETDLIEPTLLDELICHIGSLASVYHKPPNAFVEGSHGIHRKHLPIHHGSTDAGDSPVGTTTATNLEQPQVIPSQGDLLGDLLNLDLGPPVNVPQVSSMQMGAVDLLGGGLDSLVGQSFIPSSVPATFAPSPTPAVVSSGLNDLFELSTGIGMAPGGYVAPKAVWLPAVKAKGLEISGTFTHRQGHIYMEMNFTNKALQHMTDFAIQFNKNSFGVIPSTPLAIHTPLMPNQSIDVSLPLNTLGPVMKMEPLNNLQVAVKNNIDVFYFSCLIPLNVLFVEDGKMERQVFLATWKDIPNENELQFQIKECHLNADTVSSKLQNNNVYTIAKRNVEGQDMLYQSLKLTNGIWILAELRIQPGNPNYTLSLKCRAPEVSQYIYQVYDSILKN
# [12] = yeast V-ATPase proton transport modulators, S. cerevisiae, pHLuorin, HTS validation (AID 504600; in the data active means response above about 15%;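 further: plate controls were DMSO for no effect and reference compound for full effect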); conditions: S. cerevisiae pHLuorin cytosolic pH, at 10 µM, stronger effect = higher value
# [13] = system: anti-desmoglein-3 scFv antibody binding to human DSG3; experiment: inhibitors of anti-DSG3 scFv binding to DSG3, pilot screen, biochemical, validation compound set, bead-based, flow cytometry (AID 588368;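 active means binding below the plate cutoff, the plate median minus 3 SD, with a reading above zero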;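 further: signal is the median channel fluorescence of bead-bound GFP antibody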); conditions: Protein G beads, DSG3-Fc, scFv-GFP binding, at 10 µM, stronger effect = lower value
# [14] = inhibitors of fungal efflux pumps CDR1, CDR2, MDR1, pilot screen, validation compound set, multiplex, phenotypic (AID 588506;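 active means efflux inhibition above 0.42, the validation set average plus 4 SD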;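 further: Nile Red retained in cells so higher fluorescence means more efflux inhibition; 0 = negative control wells and 1 = enniatin B 25 µM full block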); conditions: S. cerevisiae pump-expressing triplex, Nile Red efflux flow cytometry; at 10 µM; stronger effect = higher value; the pumps come from Candida albicans
# [15] = molecular target: ATP-binding cassette sub-family B member 6 (Homo sapiens) (UniProt Q9NP58); experiment: ABCB6 transporter inhibitors, pilot screen, K562-ABCB6 cells, flow cytometry, validation set (AID 588550;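 active means inhibition above the screen-wide mean plus 3 SD, about 51%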;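 further: 0% = DMSO wells and 100% = benzethonium chloride 70 µM positive control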); conditions: K562-ABCB6 porphyrin accumulation, 1 h, at 10 µM, stronger effect = higher value
# Sequence of ATP-binding cassette sub-family B member 6 (Homo sapiens) (Q9NP58 whole entry, looked up): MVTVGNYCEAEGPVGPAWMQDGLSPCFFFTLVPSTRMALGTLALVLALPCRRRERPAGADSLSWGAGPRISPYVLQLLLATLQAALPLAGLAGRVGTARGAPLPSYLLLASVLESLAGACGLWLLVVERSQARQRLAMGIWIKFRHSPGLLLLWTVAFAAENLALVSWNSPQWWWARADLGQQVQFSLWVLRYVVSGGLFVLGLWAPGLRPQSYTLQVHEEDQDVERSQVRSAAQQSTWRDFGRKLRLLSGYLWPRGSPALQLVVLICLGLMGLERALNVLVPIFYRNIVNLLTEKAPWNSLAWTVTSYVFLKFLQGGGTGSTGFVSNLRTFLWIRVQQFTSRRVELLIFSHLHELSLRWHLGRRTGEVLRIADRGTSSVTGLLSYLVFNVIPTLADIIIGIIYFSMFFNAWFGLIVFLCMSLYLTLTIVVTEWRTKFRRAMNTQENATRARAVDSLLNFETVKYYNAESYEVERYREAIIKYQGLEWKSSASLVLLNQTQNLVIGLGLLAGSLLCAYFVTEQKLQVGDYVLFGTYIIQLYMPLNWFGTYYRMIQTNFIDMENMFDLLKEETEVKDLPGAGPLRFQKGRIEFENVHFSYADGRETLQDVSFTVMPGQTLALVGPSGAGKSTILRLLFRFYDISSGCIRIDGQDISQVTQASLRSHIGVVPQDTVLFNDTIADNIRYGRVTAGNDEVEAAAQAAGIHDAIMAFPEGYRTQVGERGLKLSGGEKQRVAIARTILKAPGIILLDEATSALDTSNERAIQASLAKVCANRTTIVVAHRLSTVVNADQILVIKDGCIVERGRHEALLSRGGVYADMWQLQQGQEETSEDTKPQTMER
# [16] = promoters of myeloid differentiation in arrested cells, primary screen, cell-based, GFP/MAC1 double positive, flow cytometry, validation set (AID 588685;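 active means differentiation response of at least 50%, scaled between solvent and reference control, from cells with both markers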;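 further: compound exposure lasts four days before antibody staining and flow analysis; 0% = DMSO wells and 100% = 5 µM fulvestrant positive control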); conditions: ER-HoxA9 marrow cells, stronger effect = higher value, normalized: vehicle 0, fulvestrant 100
Compound,percent of DMSO control GFP [1],GFP response vs DMSO [2],percent response of DMSO control [3],GFP response vs DMSO [4],"GFP response, % of DMSO [5]",double positive events [6],vesicle binding response [6],inhibition [7],superoxide response (% of plate) [8],aptamer binding inhibition [9],response [10],inhibition [11],response [12],binding (% of control) [13],efflux inhibition (fraction of control) [14],inhibition [15],differentiation response [16]
CN1CCCN=C1COC(=O)C(O)(c1ccccc1)C1CCCCC1 (stereo not given),103% (inactive),107% (inactive),93.1% (inactive),92.7% (inactive),96.5% (inactive),64%,205% (inactive),7.85% (inactive),98.5% (inactive),6% (inactive),3.5% (inactive),12.1% (inactive),4.32% (inactive),91.9% (inactive),-0.14 (inactive),-5% (inactive),5.13% (inactive)
CC(C)Oc1ccc(C2CC(=O)N(c3ccc(C(=O)O)cc3)C2=O)cc1 (stereo not given),98.1% (inactive),97.6% (inactive),105% (inactive),137% (inactive),122% (inactive),57.7%,178% (inactive),3.14% (inactive),135% (inactive),-4% (inactive),-19.8% (inactive),-15% (inactive),-1.38% (inactive),105% (inactive),-0.04 (inactive),-1% (inactive),-9.91% (inactive)
O=c1c2[nH]c3ccccc3c2ncn1CCC1=CCCCC1,91.7% (inactive),127% (inactive),103% (inactive),82% (inactive),89.6% (inactive),62.1%,149% (inactive),14.2% (inactive),95.4% (inactive),-3% (inactive),-1.85% (inactive),-5.27% (inactive),0.28% (inactive),101% (inactive),0.01 (inactive),13% (inactive),1.64% (inactive)
COc1ccc(-c2nc3c(=O)n(C)c(=O)[nH]c3n2CCc2ccccc2)cc1,111% (inactive),103% (inactive),115% (inactive),93.1% (inactive),104% (inactive),64%,232% (inactive),13.2% (inactive),107% (inactive),0% (inactive),12.6% (inactive),-0.08% (inactive),-6.09% (inactive),99.3% (inactive),-0.13 (inactive),3% (inactive),-23.2% (inactive)
CC(=O)NC1C(OCc2ccccc2)OC(COC(C)=O)C(OC(C)=O)C1OC(C)=O (stereo not given),104% (inactive),104% (inactive),106% (inactive),91.5% (inactive),96% (inactive),65.2%,183% (inactive),-44% (inactive),105% (inactive),2% (inactive),1.83% (inactive),-2% (inactive),-3.81% (inactive),104% (inactive),0.12 (inactive),2% (inactive),-6.03% (inactive)
Cc1nc(N)nc2c1CCCC2,89.1% (inactive),133% (inactive),99.2% (inactive),74.8% (inactive),94.9% (inactive),62.1%,179% (inactive),6.46% (inactive),102% (inactive),5% (inactive),-4.6% (inactive),-2.43% (inactive),-0.37% (inactive),109% (inactive),-0.31 (inactive),13% (inactive),-9.83% (inactive)
O=C(CCCN1C(=O)/C(=C\c2cccc(Br)c2)SC1=S)Nc1cccnc1,94.2% (inactive),104% (inactive),95.8% (inactive),120% (inactive),95.8% (inactive),57.4%,211% (inactive),2.3% (inactive),98.5% (inactive),2% (inactive),10.2% (inactive),-4.08% (inactive),-5.34% (inactive),101% (inactive),0.01 (inactive),5% (inactive),-12% (inactive)
CC(/C=C1\SC(=O)N(CCCC(=O)O)C1=O)=C\c1ccccc1,105% (inactive),103% (inactive),99% (inactive),124% (inactive),99.3% (inactive),59.5%,161% (inactive),12.5% (inactive),112% (inactive),2% (inactive),-6.06% (inactive),37.2% (inactive),-1.36% (inactive),101% (inactive),0 (inactive),0% (inactive),12.8% (inactive)
O=C(O)C1CSC(c2ccco2)N1 (stereo not given),102% (inactive),103% (inactive),102% (inactive),120% (inactive),124% (inactive),60.6%,168% (inactive),-19% (inactive),100% (inactive),33% (active),-18.6% (inactive),10% (inactive),-1.58% (inactive),99.5% (inactive),0.04 (inactive),2% (inactive),-2.03% (inactive)
CC1(C)CC(c2csc(N)n2)CCO1 (stereo not given),103% (inactive),106% (inactive),106% (inactive),86.8% (inactive),101% (inactive),65.9%,915% (inactive),1.62% (inactive),101% (inactive),3% (inactive),-0.12% (inactive),8.95% (inactive),-0.04% (inactive),93.3% (inactive),-0.14 (inactive),-3% (inactive),-4.64% (inactive)
